This note sets out measurements from PubChem BioAssay (NCI).

Common to all, as to assay: NCI-60 one-dose screen, 48 h (100 = growth as untreated, 0 = no growth, -100 = all killed)
For assay [1], the system named is SR leukemia. To be noted: 10 µM.
The test system of assay [2] is RPMI-8226 leukemia. To be noted: 10 µM.
Assay [3] relates to OVCAR-8 ovarian. To be noted: 10 µM.
In assay [4] the test system is OVCAR-5 ovarian. To be noted: 10 µM.
Assay [5] relates to OVCAR-4 ovarian. To be noted: 10 µM.
Assay [6] has as its system SK-OV-3 ovarian. To be noted: 10 µM.
Assay [7] deals with IGROV1 ovarian. To be noted: 10 µM.
Assay [8] concerns OVCAR-3 ovarian. To be noted: 10 µM.
Assay [9] relates to HS 578T breast. To be noted: 10 µM.
The test system of assay [10] is NCI/ADR-RES ovarian. To be noted: 10 µM.
Assay [11] relates to T-47D breast. To be noted: 10 µM.
Assay [12] has as its system BT-549 breast. To be noted: 10 µM.
Assay [13] deals with MDA-MB-435 melanoma. To be noted: 10 µM.
For assay [14], the system named is SW-620 colon. To be noted: 10 µM.
The subject of assay [15] is MCF7 breast. To be noted: 10 µM unless noted.
For assay [16], the system named is HCT-116 colon. To be noted: 10 µM.
In assay [17] the test system is HCC-2998 colon. To be noted: 10 µM.
Assay [18] relates to KM12 colon. To be noted: 10 µM.

Each structure is given as a SMILES string. Compounds without any hit were thinned out: in the full panel of roughly 83,000, 20% have a hit.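 Interpretation: 100, growth as untreated; towards 0, rising growth inhibition; 0, no net growth; 0 to -100, cell death. Compounds scoring below 10 were considered active.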 A number with no mark means an inactive call. The source made the active and inactive calls.

As to `CCS(=O)(=O)c1cc(=O)[nH]c(=O)[nH]1`, the growth is 57.6% in assay [1]; 124% in assay [2]; 114% in assay [3]; 106% in assay [4]; 102% in assay [5]; 116% in [6]. The growth is 136% in [7]; 112% in assay [8]; 113% in assay [9]; 103% in [10]; 114% in [11]; 115% in assay [12]. The growth is 86.7% in assay [13]; 112% in assay [14]; 106% in assay [15]; 104% in assay [16]; 116% in [17]; 107% in assay [18].
Turning to `N#Cc1ccc(OC(=O)Nc2ccc(Cl)c(Cl)c2)cc1`, the growth was 39.4% in assay [1]; 5.09% (active) in assay [2]; 59% in assay [3]; 91.6% in assay [4]; 66.7% in assay [5]; 107% in assay [6]. In addition, the growth was 64.4% in assay [7]; 33.3% in [8]; 103% in assay [9]; 65.5% in assay [10]; 27.9% in assay [11]; 93.3% in assay [12]. Further, the growth was 99.3% in assay [13]; 96.2% in assay [14]; 44.5% in assay [15]; 50% in assay [16]; 87.1% in assay [17]; 42.9% in assay [18].
As to `COc1cccc(/C=N/NC(=S)NC2CC3CCC2C3)c1O` (configuration not stated), the growth was 3.68% (active) in assay [1]; 46.8% in assay [2]; 40.5% in assay [3]; 85.1% in [4]; 19.2% in assay [5]; 46.2% in [6]. The growth was 67% in assay [7]; 6.8% (active) in assay [8]; 25.8% in [9]; 15.4% in assay [10]; 35.7% in assay [11]; 79.8% in assay [12]. For the same compound, the growth in [13] is 76.4%; in assay [14] it was 57.9%; in assay [15], 37.8%; in [16], 24.8%; in assay [17] it was 96.3%; in [18], 69.1%.
For the compound `COC(=O)Nc1nc2ccc(C(=O)c3cccs3)cc2[nH]1`, the growth is -4.93% (active) in [1]; 28.7% in assay [2]; 13.1% in assay [3]; 42.4% in [4]; 36.3% in assay [5]; 13.3% in assay [6]. In addition, the growth in [7] was 39.1%; in [8] it was -7.19% (active); in assay [9] it was 20.9%; in assay [10] it was -20.4% (active); in assay [11], 91.1%; in assay [12], 26.3%. Moreover, the growth in assay [13] was -47.6% (active); in assay [14] it was 24.8%; in assay [15] it was 14.6%; in assay [16], 11.7%; in [17] it was 12.1%; in assay [18] it was 7.54% (active).
On to `O=C(O)C(Cc1ccccc1)C(=O)O`, for which the growth was 101% in assay [1]; 109% in assay [2]; 109% in assay [3]; 111% in [4]; 96.3% in assay [5]; 103% in assay [6]. Moreover, the growth in assay [7] was 113%; in assay [8], 110%; in assay [9], 104%; in assay [10] it was 106%; in assay [11], 103%; in assay [12], 99.1%. Further, the growth in assay [13] was 111%; in assay [14], 105%; in assay [15] it was 99.8%; in assay [16], 96.8%; in assay [17], 106%; in assay [18], 107%.
Turning to `N/N=C(/Cc1ccccc1)NNC(N)=S`, the growth in [1] was 99.2%; in assay [2], 100%; in assay [3] it was 108%; in assay [4], 111%; in [5] it was 101%; in assay [6], 106%. In addition, the growth was 95.2% in [7]; 111% in assay [8]; 106% in assay [9]; 107% in assay [10]; 91.6% in assay [11]; 75.7% in [12]. The growth was 92.3% in [13]; 111% in assay [14]; 89.2% in assay [15]; 86.3% in assay [16]; 117% in [17]; 101% in [18].
As for `CC(=O)Nc1c(C)cc(C)cc1C`, the growth is 98.7% in assay [1]; 111% in assay [2]; 104% in assay [3]; 115% in [4]; 95.9% in [5]; 113% in assay [6]. Moreover, the growth in [7] is 110%; in assay [8], 102%; in assay [9], 111%; in assay [10], 99.7%; in assay [11], 98.2%; in [12] it was 105%. The growth is 102% in assay [13]; 106% in assay [14]; 96.5% in assay [15]; 102% in assay [16]; 104% in [17]; 103% in [18].
With `COCCOCCCl`, the growth in assay [1] is 108%; in assay [2], 115%; in [3], 110%; in assay [4], 106%; in [5] it was 105%; in [6], 109%. For the same compound, the growth in assay [7] was 116%; in assay [8], 111%; in assay [9], 102%; in assay [10], 109%; in [11], 98.1%; in [12], 107%. For the same compound, the growth in assay [13] is 106%; in [14], 101%; in assay [15], 100%; in assay [16], 99.7%; in assay [17], 101%; in [18], 107%.
For the compound `CCOC(=O)C1OC1c1ccccc1` (configuration not stated), the growth in assay [1] was 98.7%; in [2], 113%; in [3], 106%; in assay [4] it was 102%; in assay [5], 101%; in assay [6], 99%. Also, the growth in [7] was 108%; in assay [8] it was 101%; in assay [9], 115%; in assay [10], 106%; in [11], 98.8%; in [12] it was 102%. The growth in assay [13] is 107%; in assay [14], 107%; in assay [15], 96%; in assay [16] it was 98.6%; in [17], 108%; in assay [18] it was 100%.
